# In PubChem BioAssay:
# Inconclusive results are not listed. Calls of active or inactive are those of the source.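 Rule for the calls, unless noted: active = compounds killing one labelled cell type while sparing the other, by normalised counts and ratio limits, not self-fluorescent; inactive = the rest.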
# Tests used:
# [1] = compounds altering circadian rhythm period length – cell-based, LOPAC library, luminescence reporter (AID 2774; call rule not given here;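 note: values are relative to mean of DMSO wells on each plate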); details: circadian reporter cells, at 7 µM, actives lie on both sides
# [2] = P. berghei load reduction in hepatocytes – cell-based, HepG2, luciferase luminescence, HepG2 viability, primary screen (AID 624349; in the data active = parasite load remaining mostly below about 12%, no sharp cut-off; inactive = mostly above about 10%;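 note: 100% = mean of DMSO negative control wells on the same plate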); details: P. berghei liver stage in HepG2, luciferase luminescence, concentration not given here; parasite load remaining: stronger effect = lower value; viability: measured here: HepG2 viability without parasites
# [3] = test system: Hepatitis C virus NS3 helicase; assay: blockers of NS3h binding to ssDNA – biochemical, fluorescence polarization, LOPAC1280 library, primary screen (AID 687035; in the data active = inhibition above about 37%); details: Purified HCV NS3 helicase, Cy5-dT15 ssDNA binding fluorescence polarization; stronger effect = higher value; concentration not given here
# [4] = compounds altering Cy5-DNA-NS3h complex signal – biochemical, LOPAC1280, artefact control for HCV NS3 helicase inhibitor project (AID 687037; call rule not given here); details: Cy5-DNA-NS3h complex fluorescence interference counterscreen
# [5] = EMT-state selective cytotoxicity in co-culture – imaging, PC-3E GFP, TEM4-18 mCherry, primary screen (AID 1345086); details: PC-3E GFP / TEM4-18 mCherry co-culture, imaging cell counts, at 1 µM; for red/green cell ratio (normalised): actives lie on both sides, counts scaled to control wells, 1 = unselective;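 for all read-outs here: cells exposed to compound for 72 h before imaging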;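 for red/green cell ratio (normalised): normalised mesenchymal count divided by normalised epithelial count so high means epithelial killing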
# [6] = viability loss in pontine glioma line – cell-based, SU-DIPG-XIII, MIPE4.0, CellTiter-Glo, qHTS, dose response (AID 1347061; cut-off not given, nearly all actives have AC50 up to about 37 µM;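 note: cells exposed to compound for 48 hours before readout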); details: CellTiter-Glo ATP luminescence
# [7] = viability loss in pontine glioma line – cell-based, JHH-DIPG-1, MIPE4.0, CellTiter-Glo, qHTS, dose response (AID 1347062; cut-off not given, nearly all actives have AC50 up to about 27 µM); details: JHH-DIPG-1 viability, CellTiter-Glo ATP luminescence
# [8] = viability loss in pontine glioma line – cell-based, SU-DIPG-IV, MIPE4.0, CellTiter-Glo, qHTS, dose response (AID 1347063; cut-off not given, nearly all actives have AC50 up to about 30 µM;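 note: compound exposure lasted 48 hours before the viability readout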); details: CellTiter-Glo ATP luminescence
# [9] = growth inhibition of DIPG cells – cell-based, MIPE4.0 library, CellTiter-Glo luminescence, qHTS (AID 1347066; cut-off not given, nearly all actives have AC50 up to about 30 µM;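 note: cells exposed to compound for 48 hours before readout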); details: SU-DIPG-VI viability, CellTiter-Glo ATP luminescence
# [10] = viability loss with induced miR-34 in A549 – imaging, A549 dox-inducible miR-34, nuclei and caspase counts, primary screen (AID 1347080;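 active = compounds whose cell count with miR-34 switched on is under 0.7 times the count with it off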); details: A549 miR-34 inducible, Hoechst nuclei count, 48 h
# [11] = blockers of cellular phospholipid synthesis – cell-based, LOPAC library, screen 4, primary screen (AID 1347384; call rule not given here); details: animal cells, phospholipid biosynthesis inhibition screen; at 10 µM
# [12] = galactose survival enhancers in mitochondrial complex I cybrids – cell-based, galactose medium, ATP luminescence, primary screen (AID 1645843;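 active = z-score of at least 1.8 in each of two replicates, scored against plate mean and spread of sample wells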;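 note: positive z means more ATP and so rescue of galactose-driven cybrid death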); details: complex I mutant cybrid cells, 72 h, stronger effect = higher value
# [13] = measured here: epithelial PC-3E GFP cell survival
# [14] = measured here: mesenchymal TEM4-18 mCherry cell survival
# [15] = stronger effect = lower value, cell number ratio, induced over uninduced
# [16] = measured here: relative caspase fold change +Dox/-Dox
# [17] = measured here: total cells with miR-34 induction, stronger effect = lower value
# [18] = measured here: total cells without miR-34 induction
smiles,measurement,setting,value
CC1CC2C3CCC4=CC(=O)C=C[C@]4(C)[C@@]3(F)[C@@H](O)C[C@]2(C)[C@@]1(O)C(=O)CO (stereo partly specified),period change,[1],-0.45 h (inactive)
same,parasite load remaining,[2],123% (inactive)
same,viability,[2],71.5%
same,inhibition,[3],-1% (inactive)
same,fluorescence ratio (interference),[4],1 (inactive)
same,red/green cell ratio (normalised),[5],1.04 (inactive)
same,normalised cell number,[5]; [13],1.32
same,normalised cell number,[5]; [14],1.37
same,outcome,[6],inactive
same,outcome,[7],inactive
same,outcome,[8],inactive
same,outcome,[9],inactive
same,fold change,[10]; [15],0.94 (inactive)
same,fold change,[10]; [16],1.79
same,cell count,[10]; [17],7510
same,cell count,[10]; [18],7990
same,outcome,[11],inactive
same,z-score,[12],1.44 (inactive)
Nc1nc(NC2CC2)c2ncn(C3C=C[C@@H](CO)C3)c2n1 (stereo partly specified),red/green cell ratio (normalised),[5],1.14 (inactive)
same,normalised cell number,[5]; [13],1.1
same,normalised cell number,[5]; [14],1.26
same,fold change,[10]; [15],0.995 (inactive)
same,fold change,[10]; [16],0.706
same,cell count,[10]; [17],8880
same,cell count,[10]; [18],8920
CC(=O)OCC(=O)[C@@]1(O)CCC2C3CCC4=CC(=O)C=C[C@]4(C)[C@@]3(Cl)[C@@H](Cl)C[C@@]21C (stereo partly specified),red/green cell ratio (normalised),[5],1 (inactive)
same,normalised cell number,[5]; [13],1.2
same,normalised cell number,[5]; [14],1.2
same,fold change,[10]; [15],0.864 (inactive)
same,fold change,[10]; [16],1.22
same,cell count,[10]; [17],6210
same,cell count,[10]; [18],7190
O=c1[nH]cnc2c1ncn2C1O[C@H](CO)[C@@H](O)[C@H]1O (stereo partly specified),red/green cell ratio (normalised),[5],1.22 (inactive)
same,normalised cell number,[5]; [13],0.83
same,normalised cell number,[5]; [14],1.02
same,fold change,[10]; [15],0.943 (inactive)
same,fold change,[10]; [16],0.652
same,cell count,[10]; [17],8910
same,cell count,[10]; [18],9440
COc1c(O)cc2c(c1O)[C@H]1O[C@H](CO)[C@@H](O)[C@H](O)[C@@H]1OC2=O,red/green cell ratio (normalised),[5],0.9 (inactive)
same,normalised cell number,[5]; [13],1.23
same,normalised cell number,[5]; [14],1.11
same,fold change,[10]; [15],0.894 (inactive)
same,fold change,[10]; [16],0.886
same,cell count,[10]; [17],8900
same,cell count,[10]; [18],9950
CC(=O)[C@H]1CCC2C3CC=C4C[C@@H](OC(=O)CCC(=O)O)CC[C@]4(C)C3CC[C@@]21C (stereo partly specified),red/green cell ratio (normalised),[5],0.87 (inactive)
same,normalised cell number,[5]; [13],1.07
same,normalised cell number,[5]; [14],0.93
same,fold change,[10]; [15],0.903 (inactive)
same,fold change,[10]; [16],0.914
same,cell count,[10]; [17],8450
same,cell count,[10]; [18],9360
CC(=O)OC1CC2CCC1(C)C2(C)C (stereo unspecified),red/green cell ratio (normalised),[5],1.03 (inactive)
same,normalised cell number,[5]; [13],0.91
same,normalised cell number,[5]; [14],0.94
same,fold change,[10]; [15],0.913 (inactive)
same,fold change,[10]; [16],0.766
same,cell count,[10]; [17],8690
same,cell count,[10]; [18],9520
NC(=O)c1ncn(C2O[C@H](CO)[C@@H](O)[C@H]2O)c1N (stereo partly specified),red/green cell ratio (normalised),[5],0.89 (inactive)
same,normalised cell number,[5]; [13],1.13
same,normalised cell number,[5]; [14],1
same,fold change,[10]; [15],0.937 (inactive)
same,fold change,[10]; [16],0.793
same,cell count,[10]; [17],9050
same,cell count,[10]; [18],9660
CCC(=O)Oc1ccc2c(c1)CCC1C2CC[C@@]2(C)C1CC[C@@H]2OC(=O)CC (stereo partly specified),red/green cell ratio (normalised),[5],1.36 (inactive)
same,normalised cell number,[5]; [13],0.8
same,normalised cell number,[5]; [14],1.09
same,fold change,[10]; [15],0.968 (inactive)
same,fold change,[10]; [16],0.855
same,cell count,[10]; [17],8160
same,cell count,[10]; [18],8430
C[C@]12CCC(=O)C=C1[C@@H]1C[C@@H]1C1C2CC[C@@]2(C)C1[C@@H]1C[C@@H]1[C@@]21CCC(=O)O1 (stereo partly specified),red/green cell ratio (normalised),[5],0.65 (inactive)
same,normalised cell number,[5]; [13],1.4
same,normalised cell number,[5]; [14],0.91
same,fold change,[10]; [15],1.02 (inactive)
same,fold change,[10]; [16],0.868
same,cell count,[10]; [17],7990
same,cell count,[10]; [18],7840
Cc1oc(=O)oc1CN1CCN(c2cc3c(cc2F)c(=O)c(C(=O)O)c2n3C(C)C2)CC1 (stereo unspecified),red/green cell ratio (normalised),[5],0.94 (inactive)
same,normalised cell number,[5]; [13],0.97
same,normalised cell number,[5]; [14],0.91
same,fold change,[10]; [15],0.994 (inactive)
same,fold change,[10]; [16],0.87
same,cell count,[10]; [17],9060
same,cell count,[10]; [18],9120
O=C(O)c1ccccc1-c1c2cc(I)c(=O)c(I)c-2oc2c(I)c(O)c(I)cc12,red/green cell ratio (normalised),[5],0.52 (inactive)
same,normalised cell number,[5]; [13],0.98
same,normalised cell number,[5]; [14],0.5
same,fold change,[10]; [15],0.927 (inactive)
same,fold change,[10]; [16],0.976
same,cell count,[10]; [17],9160
same,cell count,[10]; [18],9880
CC1(C)C2CCC1(CS(=O)(=O)O)C(=O)/C2=C\c1ccc(/C=C2\C(=O)C3(CS(=O)(=O)O)CCC2C3(C)C)cc1,red/green cell ratio (normalised),[5],0.78 (inactive)
same,normalised cell number,[5]; [13],1.44
same,normalised cell number,[5]; [14],1.12
same,fold change,[10]; [15],0.905 (inactive)
same,fold change,[10]; [16],1.03
same,cell count,[10]; [17],8090
same,cell count,[10]; [18],8940
COc1cc(O)cc(C(=O)c2ccccc2)c1S(=O)(=O)O,red/green cell ratio (normalised),[5],1 (inactive)
same,normalised cell number,[5]; [13],1.17
same,normalised cell number,[5]; [14],1.18
same,fold change,[10]; [15],0.973 (inactive)
same,fold change,[10]; [16],0.886
same,cell count,[10]; [17],9730
same,cell count,[10]; [18],10000
C#C[C@]1(O)CCC2C3CCc4cc(OC5CCCC5)ccc4C3CC[C@@]21C (stereo partly specified),red/green cell ratio (normalised),[5],0.98 (inactive)
same,normalised cell number,[5]; [13],1.02
same,normalised cell number,[5]; [14],1
same,fold change,[10]; [15],0.818 (inactive)
same,fold change,[10]; [16],0.977
same,cell count,[10]; [17],4740
same,cell count,[10]; [18],5800
CC1(C)S[C@@H]2[C@H](NC(=O)[C@H](C(=O)O)c3cccs3)C(=O)N2[C@H]1C(=O)O,red/green cell ratio (normalised),[5],0.96 (inactive)
same,normalised cell number,[5]; [13],1.05
same,normalised cell number,[5]; [14],1.01
same,fold change,[10]; [15],0.949 (inactive)
same,fold change,[10]; [16],0.673
same,cell count,[10]; [17],9210
same,cell count,[10]; [18],9700
OC[C@@H](O)[C@H](O)[C@@H](O)[C@H](O)CO,red/green cell ratio (normalised),[5],1.12 (inactive)
same,normalised cell number,[5]; [13],0.97
same,normalised cell number,[5]; [14],1.08
same,fold change,[10]; [15],0.853 (inactive)
same,fold change,[10]; [16],0.862
same,cell count,[10]; [17],7670
same,cell count,[10]; [18],9000
C[C@]1(Cn2ccnn2)C(C(=O)O)N2C(=O)CC2S1(=O)=O (stereo partly specified),red/green cell ratio (normalised),[5],0.89 (inactive)
same,normalised cell number,[5]; [13],1.34
same,normalised cell number,[5]; [14],1.19
same,fold change,[10]; [15],0.905 (inactive)
same,fold change,[10]; [16],0.742
same,cell count,[10]; [17],8100
same,cell count,[10]; [18],8960
CC1(C)O[C@@H]2CC3C4CCC5=CC(=O)C=C[C@]5(C)C4[C@@H](O)C[C@]3(C)[C@]2(C(=O)CO)O1 (stereo partly specified),red/green cell ratio (normalised),[5],0.93 (inactive)
same,normalised cell number,[5]; [13],1.22
same,normalised cell number,[5]; [14],1.14
same,fold change,[10]; [15],0.861 (inactive)
same,fold change,[10]; [16],1.01
same,cell count,[10]; [17],5940
same,cell count,[10]; [18],6900
CCCC[C@@H](CC)COC(=O)C(C#N)=C(c1ccccc1)c1ccccc1,red/green cell ratio (normalised),[5],0.92 (inactive)
same,normalised cell number,[5]; [13],1.19
same,normalised cell number,[5]; [14],1.09
same,fold change,[10]; [15],0.897 (inactive)
same,fold change,[10]; [16],0.819
same,cell count,[10]; [17],8030
same,cell count,[10]; [18],8950
